# In the library only some 7.3% were active in any assay of this set; here they are far more common.
# Vaccinia Venus = qHTS for Stage-Specific Inhibitors of Vaccinia Orthopoxvirus: Venus Reporter Primary qHTS | actives 0.46% (n = 330,000) | Potency, µM (highest dose often 36.5 µM), for the others: at the highest dose activity change, negative = inhibition, actives largely listed as inhibitors | Vaccinia virus Venus reporter expression, fluorescence; calls by dose curve; tested in A549 cells; further: potency means the concentration at half of the fitted maximal effect; nearly all actives have a fitted effect of over 30% in size
# VACV mCherry inh = qHTS for Stage-Specific Inhibitors of Vaccinia Orthopoxvirus: mCherry Reporter Primary qHTS; actives 0.63% (n = 310,000); Vaccinia virus mCherry reporter infection, fluorescence; Potency, µM (titrated, usually from 36.5 µM), without a hit: at the highest dose activity change, negative = inhibition, usual class: inhibitors; calls by dose curve; tested in A549 cells; further: potency means the concentration at half of the fitted maximal effect; nearly all actives have a fitted effect of over 35% in size
# HCV inhibitor = qHTS Assay for Inhibitors of Hepatitis C Virus (HCV) | Huh7.5.1 HCVcc-Cre infection, luciferase reporter, 44 h | Potency, µM (highest dose often 41.8 µM), for the others: at the highest dose activity change, negative = inhibition, usual class: inhibitors | actives 3.4% (n = 340,000); active means well fitted inhibition curve with a large enough effect; inconclusive means small, poorly fitted or top-dose-only effect, or another doubt; inactive means no such curve, though single readings can be large or run the other way; further: potency means the concentration at half of the fitted maximal effect
#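 Seed cells (1,000/well) for 4 h; treat with compound and infect with HCVcc-Cre, moi about 0.5. Incubate 44 h, then detect luciferase activity.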
# HCMV inh = qHTS Assay for inhibitors of the human cytomegalovirus (HCMV); HFF cells, HCMV-luciferase reporter, 72 h; active compounds read low; activity change, negative = inhibition, % at 57.5 µM; actives 4.5% (n = 410,000); in the data active means activity change below about -60%; inconclusive means no clear call, values can overlap the other calls; inactive means above about -39%
#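 Compounds were evaluated in HFFs infected with an HCMV luciferase reporter virus (MOI 1 PFU/cell). Luciferase in lysates collected 72 h post infection served as the replication measure.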
# FMDV inh = High Throughput Screening for Foot and Mouth Disease Virus Antivirals. FMDV antiviral cell-based qHTS. Potency, µM (highest dose often 57.9 µM), inactives show at the highest dose activity change, negative = inhibition, hits mostly inhibitors. actives 1.2% (n = 410,000); calls by dose curve; tested in HEK293T cells; further: read-out not given here; potency means the concentration at half of the fitted maximal effect; nearly all actives have a fitted effect of over 45% in size
# Active calls of the source: *; i = inactive; u = inconclusive; x = no result given; + = active, no number; ! = repeats disagree; [ ] = dose if it differs, or a comment. On the % scale 0 is the no-effect control and ±100 the full control effect.
SMILES,Vaccinia Venus,VACV mCherry inh,HCV inhibitor,HCMV inh,FMDV inh
CCCC(=O)N1c2ccccc2-c2nnc(SC)nc2OC1c1sccc1C (stereo unspecified),-7%,-7%,x,20,-21%
Cc1ccc(/C(=N\O)c2oc3c(C)c4oc(=O)cc(C)c4cc3c2C)cc1,u,u,5.6µM*,-2,u
CN1CCN(Cc2nc3ccccc3c(=O)n2Cc2nc(-c3cccc([N+](=O)[O-])c3)cs2)CC1,-13%,-23%,2.5µM*,-14,-1%
CC(=O)c1ccc(NC(=O)CSc2nc(C3CCCC3)nc3c2c(=O)n(C)c(=O)n3C)cc1,-21%,-17%,x,2,u
COc1ccc(C)cc1NC(=O)CN1C(=O)c2ccccc2S1(=O)=O,6%,1%,-6%,-60*,-14%
O=C(Nc1nnc(C2=COCCO2)o1)c1ccc([N+](=O)[O-])cc1,-28%,i,9%,-98*,10%
Cc1ccc(C(C)C)c(OCc2ccc(C(=O)N/N=C/c3cccc(O)c3O)cc2)c1,u,10µM*,22µM*,x,u
CCOC(=O)c1c(C)oc(=O)c(CC)c1O,-3%,i,x,-26,-4%
O=C1c2ccccc2C(=O)N1CCCc1cn(C[C@H]2CC[C@@H]([C@@H]3CC[C@H](Cn4cc(CCCN5C(=O)c6ccccc6C5=O)nn4)O3)O2)nn1,6%,-13%,9%[8.37 µM],-13,-18%
CCCc1nn(-c2cc(Cl)ccc2OC)c2c1C(=O)CC(C)(C)C2,-18%,u,-27%,16,u
O=C(Cc1ccccc1)N/N=C/c1ccc([N+](=O)[O-])s1,u,x,11µM*,-29,u
Fc1ccc(N2CCN(Cc3ccc4c(c3)CN(Cc3cccn3-c3cccnc3)CCO4)CC2)cc1,-4%,-5%,x,x,u
CCN(CC)c1ccc2cc(-c3nc4ccccc4[nH]3)c(=O)oc2c1,2%,2%,u,x,4.5µM*
CC[C@]12c3[nH]c4ccccc4c3CCN1C(=O)C(CC(=O)NCC13CC4CC(CC(C4)C1)C3)C[C@@H]2C(=O)N1CCN(C(=O)c2ccco2)CC1 (stereo partly specified),u,i,11µM*,-23,u
COc1ccc(-n2c(COc3ccc(Cl)cc3)nnc2SCc2ccc(C#N)cc2)cc1,u,u,u,2,-18%
COc1ccccc1C1c2c(-c3ccc(Cl)cc3)n[nH]c2C(=O)N1c1ccc(C)cc1 (stereo unspecified),-5%,-12%,x,-105*,u
COc1cccc(Cn2c(C)c(CNC3CCCCC3)c(C(=O)O)c2C)c1,-11%,-14%,x,-102*,-7%
Clc1ccc2c(c1)C(c1ccccc1Cl)=NCc1nncn1-2,-8%,-7%,u,25,2%
COc1ccccc1-c1cc(C(F)(F)F)nc(S(=O)(=O)CCCC(=O)N2CCCCC2C)n1 (stereo unspecified),-21%,-27%,u,14,7.9µM*
COc1ccc(NC(=O)c2ccc3c(=O)n4c(nc3c2)CCCCC4)cc1,-13%,-11%,u,-30,-8%
COc1ccc(CNc2nc(S(=O)(=O)c3ccccc3)c(Cl)s2)cc1OC,-29%,u,u,-95*,14µM*
Cc1cccc(/C=C/C(=O)c2cc(Br)ccc(=O)c2O)c1,-3%,x,14µM*,-104*,u
CCCOc1ccccc1-c1nc(SCC(=O)c2ccccc2)n[nH]1,-2%,-17%,x,3,18%
COC(=O)c1cc2oc3ccccc3c2n1Cc1ccccc1Cl,-7%,-6%,x,-17,-12%
NC1C(N)C(N)C1N (stereo unspecified),-12%,-6%,x,x,x
SMILES,Vaccinia Venus,VACV mCherry inh,HCV inhibitor,HCMV inh,FMDV inh
CCC1CN(C(=O)N2CCC(C(=O)N3CCN(c4cc(C)ccc4C)CC3)CC2)c2ccccc2O1 (stereo unspecified),u,u,x,u,18µM*
CCS(=O)(=O)CCSc1nc2ccccc2s1,-12%,x,9%,-12,1%
COc1ccc(/C=C/c2nccc3c2[nH]c2ccccc23)cc1,-9%,17%,x,x,x
COc1ccccc1OC(=O)CCN1c2ccccc2Sc2ccccc21,-1%,-13%,0%,-16,-6%
CC(C)=CCC/C(C)=C/CNC(=O)C[C@H]1C[C@H](C(=O)N2CCOCC2)[C@@]2(C)c3[nH]c4cc(CCC(=O)N(C)C)ccc4c3CCN2C1=O,-27%,u,u,-9,-26%
Cc1ccc(C(C)C)cc1OCC(=O)Nc1nnc(C2CC2)s1,14%,2µM*,-23%,-84*,-14%
Oc1c(CN2CCCCC2)cc(COCc2ccccc2)c2cccnc12,u,2.5µM*,10µM*,-96*,-28%
OCC1(CCOc2ccccc2)CCN(Cc2nc3ccc(F)cc3[nH]2)CC1,38%,-5%,-21%,-62*,u
Oc1c(CN2CCN(c3ccccn3)CC2)cc(Cl)c2cccnc12,11µM*,x,5µM*,x,u
COc1ccc(C(=O)N(Cc2ccc(C(C)C)cc2)C2CCS(=O)(=O)C2)cc1 (stereo unspecified),-14%,-10%,x,0,-9%
Cn1c(=O)c2c(nc(NCCc3ccccc3)n2Cc2ccc(Cl)cc2)n(C)c1=O,u,u,x,-82*,u
CC(=O)Nc1ccc(S(=O)(=O)Nc2cccc(-c3nc4ccccc4o3)c2)cc1,x,x,13µM*,-21,-2%
CCCCCCCCCCCCCCCCn1cc[n+](C)c1,u,u,5.6µM*,-96*,32µM*
Brc1cccc(-c2nnc(SCc3nc4ccccc4[nH]3)o2)c1,u,10µM*,-12%,2,u
CCOc1ccc(NCc2cccn2-c2nnc(N3CCC(C(=O)NCc4cccc(OC)c4)CC3)s2)cc1,-27%,-25%,x,-84*,u
O=C(NCC1CCC2(CCN(Cc3cccc(-c4ccco4)c3)CC2)O1)c1ccccc1 (stereo unspecified),0%,-15%,x,x,-5%
O=C(Nc1ccn2ccnc2n1)c1ccccc1C(F)(F)F,x,x,x,-13,x
CCCCc1ccc(CC(=O)NO)cc1,-11%,28%,x,x,x
CCN(CC)CCNC(=S)Nc1ccc2nc(N3CCN(C)CC3)cc(C)c2c1,-27%,-16%,u,-16,-4%
O=C(c1ccccn1)N1CCN(S(=O)(=O)c2ccccc2)CC1,-7%,-2%,7%,-94*,-17%
CC(C)Nc1nc(-c2ccccc2)nc(-n2ccnc2)n1,x,x,2.8µM*,-20,-3%
O=P(c1ccccc1)(c1ccccc1)c1nc(-c2ccccc2)oc1N1CCOCC1,-18%,-5%,-12%,22,0%
Cc1ccccc1NC(=O)/C(=C/c1ccco1)c1ccccc1,-7%,-25%,-14%,-104*,0%
